{"source": "PubChem BioAssay (Tox21)", "note": "“And” between values parts separate entries of the source, which are not always exact repeats. Equal entries are not always repeated. Results filed as inconclusive are left out. A call without a number means that no potency is given here. More than one record can exist for a structure, and the calls need not agree. The source made the active and inactive calls. Calls follow the shape of the dose curve; as a rule, active = well fitted inhibition curve with a large enough effect in the repeat runs; inconclusive = weak or mixed curves; inactive = no such curve, though single readings can be large or run the other way."}
{"target": "Cytochrome P450 3A4 (Homo sapiens) (UniProt P08684)", "sequence (P08684 whole entry, looked up)": "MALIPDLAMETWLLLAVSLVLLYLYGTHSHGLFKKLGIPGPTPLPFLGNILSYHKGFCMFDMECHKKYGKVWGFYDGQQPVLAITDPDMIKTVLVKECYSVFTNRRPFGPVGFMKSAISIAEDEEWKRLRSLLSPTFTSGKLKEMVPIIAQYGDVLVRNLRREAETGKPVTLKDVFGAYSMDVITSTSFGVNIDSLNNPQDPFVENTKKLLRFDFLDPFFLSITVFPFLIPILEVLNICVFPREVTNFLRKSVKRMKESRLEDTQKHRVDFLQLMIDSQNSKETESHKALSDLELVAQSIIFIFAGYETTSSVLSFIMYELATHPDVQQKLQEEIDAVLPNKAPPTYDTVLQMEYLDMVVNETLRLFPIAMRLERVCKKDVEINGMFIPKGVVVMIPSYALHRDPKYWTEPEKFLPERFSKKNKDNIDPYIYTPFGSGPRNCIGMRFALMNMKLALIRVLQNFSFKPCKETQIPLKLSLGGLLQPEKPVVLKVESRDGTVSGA", "experiment": "Cytochrome P450 Family 3 Subfamily A Member 4 (CYP3A4) small molecule antagonists: luciferase reporter qHTS assay (AID 1671201); also: nearly all actives have a fitted effect of over 50% in size; also: potency is read from the fitted curve at half-maximal effect", "details": "P450-Glo CYP3A4 enzyme, luciferin luminescence, 1 h; series mostly up to 115 µM", "source_text": "National Center for Advancing Translational Sciences [NCATS]\nU.S. Environmental Protection Agency [EPA]\nNational Institutes of Environmental Health Sciences [NIEHS]\nNational Toxicology Program [NTP]\nU.S. Food and Drug Administration [FDA]\nCytochrome P450 (CYP) enzymes are membrane-bound hemeproteins that play a key role in metabolism of drugs and xenobiotics. Evaluation of the effect of chemicals on CYP isozymes is useful to minimize the adverse drug reactions and toxicities in drug development process. Tox21 chemicals were tested for their effect on CYP enzyme activities by using P450-Glo (TM) screening systems (Promega Corporation, Madison, WI). These systems provide a luminescent method containing proluciferin substrates and are converted to luciferin products by CYP isozymes. The luciferin products formed are detected with a luciferin detection reagent, and the amount of light produced is proportional to CYP activity. P450-Glo (TM) CYP3A4 screening system (Catalog. No. V9910) was used to detect the compounds that interfere in CYP3A4 activity. The positive control compound used for CYP3A4 assay is ketoconazole (Sigma-Aldrich, St. Louis, MO).\nTox21 Assay Protocol Summary:\nTwo ul of enzyme-substrate mix was dispensed into medium binding white/solid 1536-well plates (Greiner Bio-One North America Inc., Monroe, NC) using a BioRaptr Flying Reagent Dispenser (FRD, Beckman Coulter, Brea, CA). Compounds dissolved in DMSO and positive control (ketoconazole) were transferred to the assay plates at 23 nl using a Pintool station (Wako, San Diego, CA). The assay plates were incubated at room temperature for 10 min. Then 2 ul of NADPH regeneration solution was added to each well of the assay plates using an FRD and incubated at room temperature for 1 h. The reaction was stopped by adding 4 ul of detection reagent using an FRD and after 20 min incubation at room temperature the luminescence signal was measured using a ViewLux plate reader (Perkin Elmer, Shelton, CT). Data were expressed as relative luminescence units."}
{"compound": "COCC(=O)N(c1c(C)cccc1C)C(C)C(=O)OC", "note": "(stereo not given)", "Potency": "inactive"}
{"compound": "C[N+](C)(C)Cc1ccccc1", "Potency": "inactive"}
{"compound": "CCCCCCCCCCn1cc[n+](C)c1", "Potency": "inactive"}
{"compound": "Oc1ccccc1-c1ccccc1", "Potency": "inactive"}
{"compound": "CCCC[N+]1(C)CCCCC1", "Potency": "inactive"}
{"compound": "CCC[N+]1(C)CCCCC1", "Potency": "inactive"}
{"compound": "CCCCCCCCCCCCOS(=O)(=O)O", "Potency": "inactive"}
{"compound": "CC[n+]1ccccc1", "Potency": "inactive"}
{"compound": "CC(=O)[O][Hg][c]1ccccc1", "Potency": "4.98 µM (active) and 7.96 µM (active) and 12.3 µM (active)"}
{"compound": "COc1ccccc1N", "Potency": "22.4 µM (active) and inactive and 28.3 µM (active)"}
{"compound": "Nc1ccc(Cl)cc1", "Potency": "inactive"}
{"compound": "O=C(O)CCl", "Potency": "inactive"}
{"compound": "CCCCCCCCn1cc[n+](C)c1", "Potency": "inactive"}
{"compound": "CCCCCCn1cc[n+](C)c1", "Potency": "inactive"}
{"compound": "O=c1[nH]c(=O)n(Cl)c(=O)n1Cl", "Potency": "inactive"}
{"compound": "CCCC[n+]1ccccc1", "Potency": "inactive"}
{"compound": "O=c1nc(O)n(Cl)c(=O)n1Cl", "Potency": "inactive"}
{"compound": "CCC[N+]1(C)CCCC1", "Potency": "inactive"}
{"compound": "CC(Cl)(Cl)C(=O)O", "Potency": "inactive"}
{"compound": "OCCOc1ccccc1", "Potency": "inactive"}
{"compound": "O=C(O)C(Cl)(Cl)Cl", "Potency": "inactive"}
{"compound": "C1CCC(NC2CCCCC2)CC1", "Potency": "inactive"}
{"compound": "CCCCCCCCCCCCn1cc[n+](C)c1", "Potency": "80.3 µM (active) and inactive"}
{"compound": "C[C@]12CCC(=O)C=C1CC[C@@H]1[C@@H]2CC[C@]2(C)C(=O)CC[C@@H]12", "Potency": "inactive"}
{"compound": "CCNc1nc(Cl)nc(NCC)n1", "Potency": "inactive"}
{"compound": "COP(=O)(OC)OC=C(Cl)Cl", "Potency": "inactive"}
{"compound": "CN(C)[C@@H]1C(=O)C(C(N)=O)=C(O)[C@@]2(O)C(=O)C3=C(O)c4c(O)cccc4[C@@](C)(O)[C@H]3[C@H](O)[C@@H]12", "Potency": "inactive"}
{"compound": "Nc1ccccc1", "Potency": "inactive"}
{"compound": "O=C(O)c1nc(Cl)ccc1Cl", "Potency": "inactive"}
{"compound": "CCCC[n+]1ccccc1C", "Potency": "inactive"}
{"compound": "Nc1ccc(-c2ccc(N)c(Cl)c2)cc1Cl", "Potency": "5.05 µM (active) and 6.63 µM (active) and 7.96 µM (active)"}
{"compound": "CCCC[n+]1cccc(C)c1", "Potency": "inactive"}
{"compound": "O=C(O)COc1ccc(Cl)cc1Cl", "Potency": "inactive"}
{"compound": "O=[N+]([O-])c1ccccc1O", "Potency": "inactive"}
{"compound": "COc1ccc(N)cc1", "Potency": "inactive"}
{"compound": "CCCCn1cc[n+](C)c1C", "Potency": "inactive"}
{"compound": "CCCCCCCCCCCC(=O)O", "Potency": "inactive"}
{"compound": "CCCC[n+]1ccc(C)cc1", "Potency": "inactive"}
{"compound": "CCCn1cc[n+](C)c1", "Potency": "inactive"}
{"compound": "Nc1ccc(-c2ccc(N)cc2)cc1", "Potency": "7.87 µM (active) and 7.91 µM (active) and 17.8 µM (active)"}
